Compound activity (PubChem BioAssay)
In the library only some 5.7% were active in any assay of this set; here they are far more common.
TGFb SMAD3 inh: qHTS for Inhibitors of TGF-b | HepG2 CAGA-GFP TGF-b/SMAD3 reporter, GFP fluorescence, 18 h; TGF-beta stimulated, 500 pg/mL final | Potency, µM (titrated, usually from 46.1 µM), for inactives: at the top dose activity, negative = inhibition, most hits filed as inhibitors | actives 1.2% (n = 410,000) | AID 588855, 2011; note: potency is the fitted concentration of half-maximal effect; % is set by controls: 0 for no effect and ±100 for the full control effect; nearly all actives have a fitted effect of over 65% in size
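HEPG2 CAGA-GFP, 1000 cells/well; 2 h settle, 37 C; cpd via pin tool; TGF-b 500 pg/mL final; 18 h, 37 C; GFP imaging ex488/em500-530; %Activity normalised to -TGF-b and +DMSO controls; CRC fit, curve class.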
S2 tox: Viability Counterscreen for Primary qHTS for Inhibitors of ATXN expression; S2 cells (HEK-293 line with an ATXN2-luciferase reporter) viability, CellTiter-Fluor protease fluorescence, 24 h; Potency, µM (top dose mostly 56.7 µM), hits mostly cytotoxic; actives 0.49% (n = 400,000); note: potency is the fitted concentration of half-maximal effect; nearly all actives have a fitted effect of over 40% in size
HepG2 viability: qHTS for Inhibitors of TGF-b: Cytotox Counterscreen; HepG2 CAGA-GFP viability, ATP luminescence, 18 h; AID 588856, 2011; actives 0.76% (n = 410,000); Potency, µM (top dose mostly 46.1 µM), inactives show at the top dose activity change, negative = cytotoxicity, most hits filed as cytotoxic; note: potency is the fitted concentration of half-maximal effect
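HepG2 CAGA-GFP cells (1000/well, DMEM with 1% FBS) received compound, then TGF-beta at 500 pg/mL final, and were incubated 18 hours at 37 degrees C. Viability was read by CellTiter-Glo luminescence. Media-only wells were set as complete cell-killing and DMSO as no toxicity.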
ATXN2 expr inh: Primary qHTS for Inhibitors of ATXN expression; HEK-293 ATXN2-luciferase reporter, luminescence, 24 h; Potency, µM (doses to about 57 µM), for the others: at the top dose activity change, negative = inhibition, actives largely listed as inhibitors; actives 0.72% (n = 360,000); AID 1745845, 2022; note: potency is the fitted concentration of half-maximal effect; % is set by controls: 0 for no effect and ±100 for the full control effect; nearly all actives have a fitted effect of over 55% in size
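qHTS (up to 57 uM final) was run with 24 h compound exposure of reporter cells at 37 °C. Each well was multiplexed: SteadyGlo luminescence measured ATXN2-luciferase expression after a fluorogenic Gly-Phe-AFC viability readout (25 uM final).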
IL-1B inflam inh: qHTS for Inhibitors of Inflammasome Signaling: IL-1-beta AlphaLISA Primary Screen; THP-1 LPS/ATP IL-1B secretion, AlphaLISA, 16 h; active compounds read low; AID 743279, 2014; actives 4.7% (n = 360,000); activity change, % at 57.5 µM; in the data active = activity change below about -50%; inconclusive = mostly about -30% to -49%; note: % is set by controls: 0 for no effect and ±100 for the full control effect
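Secreted IL-1B measured by AlphaLISA bead assay after 16 h compound exposure of THP-1 cells; compounds (final up to 57.5 uM) added 1 h before LPS (250 ng/mL) and ATP (1.25 mM) stimulation; lower signal means less secretion.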
* hit, by the source's call; i = inactive; ? = inconclusive; . = no result shown; ! = a repeat was not active; [ ] = dose if it differs, or a comment. Unless noted, calls come from the whole dose curve; as a rule, active = well fitted curve in the direction sought with a large enough effect; inconclusive = small, poorly fitted or top-dose-only effect, or another doubt; inactive = no such curve, though single readings can be large; an effect the other way counts as inactive or inconclusive.

SMILES	TGFb SMAD3 inh	S2 tox	HepG2 viability	ATXN2 expr inh	IL-1B inflam inh
CCOc1ccccc1NC(=O)CSc1cn[nH]n1	1%	i	5%	8%	-91*
CN(C(=O)COc1ccccc1C(=O)NCCOc1ccccc1)c1ccccc1	?	?	-25%	?	-97*
C=CCN1CC[C@@H](O)C(=C)S1(=O)=O	-7%	.	-11%	.	.
CCOC(=O)N1CCN(c2cc(NCCC(=O)O)c3c4c(onc24)-c2ccccc2C3=O)CC1	92%	?	-11%	-22%	-64*
CCN(CC)CCn1c(SCC(=O)NCCC2=CCCCC2)nc2c(sc3ccccc32)c1=O	1%	?	-12%	-11%	-60*
C#CCN(C[C@@H]1[C@@H](OC(=O)Nc2cccs2)[C@@H](OC(=O)Nc2cccs2)Cn2c(=O)ccc(=O)n21)S(=O)(=O)c1ccc(C)cc1	5.6µM*	3.5µM*	5µM*	3.5µM*	-107*
O=C(CN1C(=O)NC2(CCCCCCC2)C1=O)NCc1ccc(Cl)cc1	-20%	i	-31%	-1%	?
CN(C)CC1CCC/C(=C/c2ccc(Cl)cc2)C1=O (centres undefined)	?	12µM*	-4%	?	-24
Cc1nc(NCc2ccccn2)c2c3c(sc2n1)CCCC3	-1%	i	-7%	-24%	-54*
NC(Cc1ccc(F)cc1)c1csc(Nc2cc(NCc3ccco3)ncn2)n1 (centres undefined)	?	?	-48%	18µM*	-55*
COC(=O)c1c(NC(NC(=O)CC(C)C)C(Cl)(Cl)Cl)sc2c1CCC2 (centres undefined)	?	i	-4%	-15%	24
COc1ccc(C(CCN(Cc2ccc(OC)c(OC)c2)C(C)=O)c2ccccc2)cc1 (centres undefined)	-8%	?	-24%	.	?
Brc1cc(Br)c[n+](CCc2ccccc2)c1	2%	.	6%	.	.
Cc1ccc(Cl)cc1NC(=O)C(NS(=O)(=O)c1cccc2nsnc12)c1ccccc1 (centres undefined)	?	i	-1%	-13%	.
COc1ccc(-c2onc(C)c2C)cc1S(=O)(=O)Nc1ccc(OC(F)(F)F)cc1	?	.	-86%	.	.
Cc1c(C(=O)NCC2(N3CCOCC3)CCCCCC2)cnn1-c1nccc(-c2ccccc2F)n1	.	i	.	.	.
CCOC(=O)CNC(=O)c1cc2c(=O)n3cccc(C)c3nc2n1C	-3%	.	-3%	.	.
Cc1c2cnn(CC(=O)NC(C)C)c(=O)c2c(C)n1Cc1ccccc1Cl	?	.	-24%	.	.
Cc1cc(C(C)(C)CC(C)(C)C)ccc1OCCOCC[N+](C)(C)Cc1ccccc1	?	?	20µM*	?	23
COc1ccccc1CNCC(=O)Nc1cc(S(=O)(=O)N2CCCCC2)ccc1C	-17%	i	4%	-16%	-60*
Cc1ccc(C)c(-n2sc3ccc(F)cc3c2=O)c1	10µM*	?	-53%	?	-106*
Cc1ccc(C(=O)C=Cc2ccc3c(c2)OCO3)c(C)c1	0%	i	-26%	.	?
O=C(CSc1ccc(Cl)cc1)NC(=O)NCc1ccco1	12%	i	5%	-19%	-83*
COC(=O)c1ccc(NC(=O)CCc2c(C)nn(-c3ccc(N4CCCCC4)nn3)c2C)cc1	-8%	.	-24%	.	.
O=C1[C@@H]2Cc3c([nH]c4ccccc34)C(c3cccc(Br)c3)N2C(=O)CN1C1CCN(Cc2ccccc2)CC1 (some centres undefined)	16µM*	?	-44%	?	-64*
SMILES	TGFb SMAD3 inh	S2 tox	HepG2 viability	ATXN2 expr inh	IL-1B inflam inh
Cn1c(C(=O)NCc2ccc(F)cc2)cc2cc(S(=O)(=O)N3CCCCC3)ccc21	36%	.	6%	.	.
CO[C@H]1C=CC=C(C)C(=O)NC2=CC(=O)C(NCCN(C)C)=C(C[C@@H](C)C[C@H](OC)[C@@H](O)[C@@H](C)C=C(C)[C@@H]1OC(N)=O)C2=O	.	.	.	0.077µM*	.
COc1ccc(-c2cc(-c3ccccc3)c(C#N)c(S(C)(=O)=O)n2)cc1	-3%	?	-10%	?	-96*
COc1cc(C2C(C#N)=C(N)N(Nc3ccccc3)C3=C2C(=O)CC(C)(C)C3)ccc1OCc1ccccc1 (centres undefined)	?	i	-23%	-25%	?
Cc1cc(SCC(=O)Nc2ccc(O)cc2)n2ncc(-c3ccccc3)c2n1	15%	i	-2%	3%	-51*
CCc1ccc(OCC2c3cc(OC)c(OC)cc3CCN2C(=O)Cc2ccc(OC)c(OC)c2)cc1 (centres undefined)	11µM*	i	-23%	?	.
Cn1cc(S(C)=O)c(=O)c2ccc(F)cc21 (centres undefined)	.	i	.	8%	.
O=C(/C=C/c1cccs1)c1cc(F)ccc1OC(=O)N1CCOCC1	10%	i	-29%	-4%	-54*
CN(Cc1ccccc1)c1oc(-c2ccco2)nc1C#N	-4%	i	7%	-5%	-71*
Cc1ccccc1OCC(=O)NCC(=O)OCc1ccc2ccccc2c1	-2%	.	-12%	.	.
N#Cc1ccc(S(=O)(=O)N2CCC(Oc3cccc(C(F)(F)F)c3)CC2)cc1	?	.	5%	.	.
CCC(C)Sc1cc(C(F)(F)F)c(C(=O)Nc2ccc(Cl)cc2)cn1 (centres undefined)	?	i	-45%	?	-88*
CCCNS(=O)(=O)Nc1ncnc(OCCOc2ncc(Br)cn2)c1-c1ccc(Br)cc1	.	.	.	16%	.
COc1ccc(-c2nn(-c3ccccc3)cc2/C=N/Nc2ccc3ccccc3n2)cc1OC	?	.	4.5µM*	-21%	-25
CCCc1[nH]nc2c1C(c1ccc(OC)cc1OC)C(C#N)=C(N)O2 (centres undefined)	4%	i	5%	2%	-15
CCOC(=O)CCCCC(=O)c1[nH]c(=O)[nH]c1CN1CCOCC1	0%	i	2%	23%	-74*
CC12CCC=CC1C(c1ccc(Br)cc1F)N(Cc1ccccc1)C2=O (centres undefined)	?	.	-44%	.	.
COc1ccc(OC)c(/C=C/c2cc3ccccc3c[n+]2C)c1	-5%	.	-70%	.	.
